CYP2C9 inhib: human CYP2C9 inhibition; P11712; CYP2C9 Supersomes, luciferin-H conversion, luminescence; inhibition, % at 5 µM; actives 20% (n = 96,000); AID 777;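 active = blocking of liver enzyme CYP2C9 beyond about 50% at 5 µM, limit read from the data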
CYP2C19 activ: activators of human cytochrome P450 2C19 | P33261 | recombinant CYP2C19, luciferin-H EGE luminescence; active compounds read high; 0 = fully inhibited enzyme, 1 = untreated enzyme | activation factor at 5 µM | 96,000 tested, under 10 active;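 active = activation factor of at least 2 at 5 µM in the primary screen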;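 also: 0 = wells with 2.5 mM tranylcypromine and 1 = vehicle-only wells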
Target sequence (P33261 whole entry, looked up): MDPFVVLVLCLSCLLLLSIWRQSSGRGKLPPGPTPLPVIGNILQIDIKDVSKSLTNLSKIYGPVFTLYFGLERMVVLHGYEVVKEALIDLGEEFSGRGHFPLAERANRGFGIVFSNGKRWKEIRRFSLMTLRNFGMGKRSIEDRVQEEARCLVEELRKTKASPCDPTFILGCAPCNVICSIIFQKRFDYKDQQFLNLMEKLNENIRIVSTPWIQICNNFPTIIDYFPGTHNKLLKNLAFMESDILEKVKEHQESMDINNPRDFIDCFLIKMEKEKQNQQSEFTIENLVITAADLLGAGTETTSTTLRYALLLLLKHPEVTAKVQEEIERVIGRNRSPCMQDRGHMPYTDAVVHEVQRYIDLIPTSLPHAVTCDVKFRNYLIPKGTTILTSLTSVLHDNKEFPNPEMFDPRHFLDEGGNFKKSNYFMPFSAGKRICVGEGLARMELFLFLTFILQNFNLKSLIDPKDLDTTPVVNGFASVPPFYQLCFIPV
CYP2C9 activ: activators of human CYP2C9. P11712. recombinant CYP2C9, luciferin-H conversion, luminescence; active compounds read high; factor 1 = untreated enzyme, 0 = blocked. activation factor at 5 µM. actives 1.4% (n = 96,000). AID 1024;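 active = activation factor of 2 or more for CYP2C9 at a 5 µM dose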;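 also: 0 = sulfaphenazole-blocked wells and 1 = vehicle-only wells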
sEH inh: inhibitors of human soluble epoxide hydrolase. P34913. recombinant human sEH enzymatic activity assay. inhibition, % at 2 µM. actives 0.34% (n = 91,000); in the data active = inhibition above about 80%
sEH activator: activators of human soluble epoxide hydrolase | AID 717 | purified human sEH enzymatic activity, activator screen | actives 0.04% (n = 91,000) | activation, % at 2 µM; in the data active = activation above about 37%
CYP2C19 inh: inhibitors of human CYP2C19. CYP2C19 Supersomes, luciferin-H EGE luminescence, 30 min. AID 778. P33261. actives 21% (n = 96,000). inhibition, % at 5 µM;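 active = CYP2C19 inhibition above a set limit at 5 µM in the primary screen, cut at about 50% in these data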;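 also: plate controls were negative control wells for no effect and 2.5 mM tranylcypromine positive control for full effect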
* = called active by the depositor; . = not tested or not shown. Only some compounds are listed: those with a hit (about 27% of all), similar ones and a draw of the others.

SMILES	CYP2C9 inhib	CYP2C19 activ	CYP2C9 activ	sEH inh	sEH activator	CYP2C19 inh
CS(=O)(=O)N(CC(=O)NCc1ccco1)c1ccccc1Cl	22	0.8	0.8	9	-8	21
COc1ccc(OC)c(NC(=O)CSc2nnc(CNc3ccc(F)cc3)o2)c1	1	0.4	1	-15	16	56*
CC1Cc2ccccc2N1C(=O)Cn1nc(C(=O)O)c2ccccc2c1=O (centres undefined)	1	1	1	-10	9	-4
Cc1ccc(N2C(=O)N(CC(=O)N3CCCc4ccccc43)C(=O)C2C)cc1 (centres undefined)	4	0.9	1	-10	12	12
Cc1cccc2nc(CSCc3ccco3)cn12	0	0.4	1	.	.	64*
O=C1NCCN1C(=O)c1ccco1	10	1	0.9	3	-1	2
O=C(c1cccc(F)c1F)N1CCCC1	.	.	.	-6	8	.
COC1(OC)C(/C=C/c2ccc(C)cc2)C(C#N)(C#N)C1(OC)OC (centres undefined)	.	.	.	10	-9	.
O=C(Nc1cccc(Cl)c1)Nc1ccccc1C(=O)NCc1ccco1	58*	0.9	0.4	3	-2	14
O=C(Nc1cccc(C(F)(F)F)c1)c1ccco1	-33	1	1.3	0	-1	3
CCc1nc2ccccc2c(NC(=O)CN2CCC(C)CC2)c1C	0	0.9	1	-1	0	6
Cc1ccc2nc(Cl)c(CN(C(=O)c3cnccn3)C3CCCCC3)cc2c1	30	1	0.7	7	-4	-2
COc1cccc(OCC(O)CO)c1 (centres undefined)	12	1	0.9	5	-7	-1
Cc1oc(-c2nc3ccccc3n2C)cc1C(=O)c1ccccc1	.	.	.	4	-3	.
O=C(NCc1ccc(F)cc1)c1cnn2ccccc12	2	0.4	1	8	-7	60*
N#Cc1ccc(CSc2nnc(-c3cnccn3)o2)cc1	27	0.3	0.7	13	-14	70*
Cc1cc(C)n2c(SCc3ccc(C#N)cc3)nnc2n1	-2	0.5	1	-6	5	45
CCN(CC)S(=O)(=O)c1ccc2[nH]cc(C(=O)NCCCN3CCCCC3C)c(=O)c2c1 (centres undefined)	10	1	0.9	10	-9	-3
Clc1ccc(CSc2nnc(-c3cccnc3)n2Cc2ccco2)c(Cl)c1	62*	0.2	0.4	-13	15	75*
Cc1ccccc1Cn1ccc(NC(=O)CCSc2nc(-c3ccco3)cc(C(F)(F)F)n2)n1	85*	0.2	0.1	10	-8	79*
Cc1sc2ncnc(N[C@@H](CCC(=O)O)C(=O)O)c2c1C	4	1.1	1	0	2	-8
N#Cc1c(-c2ccccc2)cc(-c2ccccc2)nc1SCc1nnc(-c2ccccc2)o1	70*	0.7	0.3	0	2	29
CC(C(=O)Nc1ccc(S(=O)(=O)N2CCCC2)cc1)N1CCN(C(=O)c2ccco2)CC1 (centres undefined)	64*	0.9	0.4	8	-10	13
CCOc1ccccc1Cn1c(=O)oc2ccc(C)cc21	.	.	.	-1	1	.
N#Cc1ccccc1NC(=O)CSc1nnc(-c2ccccc2O)n1-c1ccccc1	64*	0.7	0.4	-2	4	33
SMILES	CYP2C9 inhib	CYP2C19 activ	CYP2C9 activ	sEH inh	sEH activator	CYP2C19 inh
Clc1ccc(Cn2nnc(-c3ccccc3)n2)cc1	.	.	.	-5	5	.
Cc1ccc(Cn2c(NS(=O)(=O)c3ccccc3)nc3ccccc32)cc1	64*	0.7	0.4	10	-9	34
COc1ccc(-c2cc3ccccc3n2CC(O)CNC(CO)(CO)CO)cc1 (centres undefined)	30	0.5	0.7	11	-7	45
COCCOC(=O)c1c(C)nc(SCC(=O)Nc2ccc(C)cc2)c(C#N)c1-c1ccco1	92*	0.4	0.1	.	.	64*
Nc1cc(=O)nc(SCC(=O)NC2CCCCC2)n1-c1ccccc1	-12	1.1	1.1	1	-2	-9
CCCCN(Cc1cc2ccccc2[nH]c1=O)C(=O)c1ccccn1	-14	1	1.1	6	-4	-4
Cc1ccc(Sc2oc(/C=N/n3cnnc3)cc2Br)cc1	16	0	0.8	14	-14	100*
Cc1onc(-c2ccccc2)c1C(=O)Oc1cccnc1	18	0.5	0.8	1	1	51*
COc1cccc(C2C3=C(CC(C)(C)CC3=O)OC(N)=C2[N+](=O)[O-])c1 (centres undefined)	15	0.5	0.9	-17	16	48
CCOc1ccccc1NC(=O)CSc1nnc(Cc2cccn2C)n1-c1ccc(F)cc1	28	0.9	0.7	-4	3	9
Cc1cc(=O)[nH]c(SCC(=O)Nc2ccc(C(=O)O)cc2)n1	16	0.9	0.8	12	-9	14
O=S(=O)(Cc1ccccc1)NCC1CCCO1 (centres undefined)	-8	0.9	1.1	.	.	8
CC1(C)CC2(CCO1)N1CC3(C)CN2CC(C)(C1)C3O (centres undefined)	52*	0.9	0.5	6	-2	8
COc1cccc(-c2nnc(SCC(=O)N3CC(C)CC(C)C3)o2)c1 (centres undefined)	-17	0.4	1.2	2	-1	65*
COc1ccc(C(=O)NCC(=O)NCC2COc3ccccc3O2)cc1 (centres undefined)	43	0.6	0.6	-4	6	44
CCOc1cc(NC(=S)Nc2ccccc2OC)c(OCC)cc1NC(=O)c1ccccc1C	44	0.8	0.6	2	0	21
CCOC(=O)c1cc(-c2ccccc2)n(CC(=O)O)c1C	72*	0.9	0.3	.	.	5
O=C1c2ccccc2-c2nc3ccccc3n21	.	.	.	-2	8	.
COc1ccc(S(=O)(=O)Cc2ccc(C(=O)N3CCC(C(N)=O)CC3)o2)cc1	11	1.2	0.9	-13	11	-20
O=c1ccc(Oc2nc(N3CCOCC3)nc(N3CCOCC3)n2)n[nH]1	-3	0.8	1	-18	23	17
O=C(Nc1ccncc1)C1CC1c1ccccc1 (centres undefined)	84*	0	0.2	4	-1	97*
Cc1ccccc1Cn1ccc(NC(=O)c2cnn3c(C(F)(F)F)cc(-c4ccco4)nc23)n1	61*	0.5	0.4	-1	4	48
COc1ccc2c(C)cc(SCc3c(C)noc3C)nc2c1	57*	0.5	0.4	0	4	50*
COc1cc(C2CC(=O)c3c([nH]c(C(=O)OCCOC(C)C)c3C)C2)cc(OC)c1OC (centres undefined)	79*	0.7	0.2	6	-6	34
